Test results published in PubChem BioAssay.

How the values were obtained:
[1] = system: Human papillomavirus type 1a protein E7 (residues 44-93); test: small molecules binding HPV E7 44-93 – biochemical, small-molecule microarray, residues 44-93, 635 nm fluorescence, primary screen (AID 1108); details: fluorescence 635 nm, higher = more signal;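 note: E7 fragment applied at 1 µg/mL in TBST for 1 h at 4 C; score combines spot fluorescence with its signal to noise ratio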
[2] = hepatitis C replication reporter changes, two-sided – Huh7 cells, luciferase reporter, HCV replication inhibitor project, primary screen (AID 1109); details: Huh7 HCV replicon luciferase reporter, 48 h; higher = more signal;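 note: huh7 hepatoma cells harbouring a luciferase neomycin HCV replicon reporter; luciferase luminescence as measure of HCV replicon replication; test concentration not given here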
[3] = target: Left-right determination factor 2 (Homo sapiens) (UniProt O00292); test: small molecules binding LEFTY2 protein – biochemical, small-molecule microarray, 635 nm fluorescence scan, primary screen (AID 1110); details: higher = more signal
Sequence of Left-right determination factor 2 (Homo sapiens) (O00292 whole entry, looked up): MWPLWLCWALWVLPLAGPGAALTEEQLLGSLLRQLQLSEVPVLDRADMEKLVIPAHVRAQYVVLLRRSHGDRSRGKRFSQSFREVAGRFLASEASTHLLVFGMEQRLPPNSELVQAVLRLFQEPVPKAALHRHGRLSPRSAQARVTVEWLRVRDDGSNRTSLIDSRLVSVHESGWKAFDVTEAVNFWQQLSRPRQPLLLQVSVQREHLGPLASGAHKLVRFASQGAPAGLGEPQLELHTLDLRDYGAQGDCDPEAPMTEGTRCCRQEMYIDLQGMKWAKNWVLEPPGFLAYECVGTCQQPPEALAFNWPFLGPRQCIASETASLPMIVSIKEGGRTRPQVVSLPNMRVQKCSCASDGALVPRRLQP

[4] = target: Calmodulin-1 (Homo sapiens) (UniProt P0DP23); test: small molecules binding calmodulin-1 with EGTA – biochemical, small-molecule microarray, Cy5-labelled CALM1, profiling panel (AID 1111); details: Cy5-CALM1 binding fluorescence, higher = more signal;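 note: labelled calmodulin applied in Tris saline Tween buffer holding calcium plus EGTA and DTT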
[5] = target: Calmodulin-1 (Homo sapiens) (UniProt P0DP23); test: small molecules binding Ca-loaded calmodulin-1 – biochemical, small-molecule microarray, Cy5-labelled CALM1, plus calcium, artefact control for SMM control-protein annotation, profiling panel (AID 1112); details: Cy5-CALM1 binding fluorescence, higher = more signal;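 note: score merges spot fluorescence with signal to noise from triplicate slides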
[6] = probe aWnt5a binding to arrayed compounds – biochemical, biotinylated probe, 635/667 nm fluorescence, primary screen (AID 1113); details: small-molecule microarray, higher = more signal;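 note: score merges 667 nm fluorescence intensity with signal-to-noise per printed feature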
[7] = probe aShh binding to arrayed compounds – biochemical, biotinylated probe, 635/667 nm fluorescence, primary screen (AID 1114); details: small-molecule microarray, higher = more signal;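 note: probe is biotin-labelled aShh protein from a stem cell growth factor screen; measures binding of labelled protein to compounds printed on the slide; score merges feature fluorescence at 667 nm with signal-to-noise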
[8] = probe aNog binding to arrayed compounds – biochemical, biotinylated probe, 635/667 nm fluorescence, primary screen (AID 1115); details: small-molecule microarray, higher = more signal;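 note: probe is biotinylated aNog protein used at 0.15 µg/mL for 1 h at 4 C; z-score combines 667 nm fluorescence of each spot with its signal to noise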
[9] = target: Torsin-1A-interacting protein 1 (Homo sapiens) (UniProt Q5JTV8); test: compound microarray binding of lysate hLAP1 – cell lysate, small-molecule microarray, COS7 lysate, 635/667 nm fluorescence, primary screen (AID 1116); details: 635 nm fluorescence, higher = more signal
Sequence of Torsin-1A-interacting protein 1 (Homo sapiens) (Q5JTV8 whole entry, looked up): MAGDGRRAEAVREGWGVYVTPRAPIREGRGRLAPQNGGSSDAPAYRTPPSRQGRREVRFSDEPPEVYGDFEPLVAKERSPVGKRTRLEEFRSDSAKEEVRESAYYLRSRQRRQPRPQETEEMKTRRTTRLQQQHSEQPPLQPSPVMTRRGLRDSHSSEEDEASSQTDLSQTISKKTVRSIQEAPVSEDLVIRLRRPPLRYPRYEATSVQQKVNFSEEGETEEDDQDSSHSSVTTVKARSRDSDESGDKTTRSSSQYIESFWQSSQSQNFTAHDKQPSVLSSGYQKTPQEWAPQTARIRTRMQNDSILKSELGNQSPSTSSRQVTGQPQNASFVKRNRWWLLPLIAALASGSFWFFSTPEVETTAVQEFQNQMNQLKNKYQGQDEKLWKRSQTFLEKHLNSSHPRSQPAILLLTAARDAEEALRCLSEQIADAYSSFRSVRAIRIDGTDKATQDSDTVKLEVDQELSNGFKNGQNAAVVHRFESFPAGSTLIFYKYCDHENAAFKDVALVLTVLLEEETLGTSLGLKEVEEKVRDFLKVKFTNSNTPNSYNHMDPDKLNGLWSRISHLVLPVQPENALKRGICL

[10] = target: Alpha-bungarotoxin (Bungarus multicinctus) (UniProt P60615); test: compounds binding labelled alpha-BTX control protein – biochemical, small-molecule microarray, Alexa647 label, 635/667 nm fluorescence, artefact control for SMM control protein annotation, profiling panel (AID 1117); details: alpha-BTX-A647 binding fluorescence, higher = more signal
Sequence of Alpha-bungarotoxin (Bungarus multicinctus) (P60615 whole entry, looked up): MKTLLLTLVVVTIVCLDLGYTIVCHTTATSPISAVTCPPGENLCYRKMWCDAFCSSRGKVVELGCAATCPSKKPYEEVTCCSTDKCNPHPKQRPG

SMILES | composite z-score [1] | z-score [2] | composite z-score [3] | composite z-score [4] | composite z-score [5] | composite z-score [6] | composite z-score [7] | composite z-score [8] | composite z-score [9] | composite z-score [10]
Cc1ccc(S[C@]2(C(=O)NC(C)C)CC(=O)N(Cc3cc(C(F)(F)F)cc(C(F)(F)F)c3)[C@@H]2c2ccc(CO)cc2)cc1 | -0.411 | -0.343 | -1.76 | -0.491 | 0.0262 | 0.0857 | -0.393 | -0.143 | 0.0702 | 0.26
C#CCN([C@@H](Cc1ccccc1)C(=O)OC)[C@@H](/C=C/C1CC1)[C@H](O)Cc1ccccc1 | -0.447 | -3.13 | 0.0156 | -0.979 | -1.54 | -0.217 | -0.0553 | -0.352 | 0.483 | 0.0673
CCCC#C[Si](O[C@H](CC)c1cn([C@H](C)c2ccccc2)nn1)(C(C)C)C(C)C | 0.691 | -0.133 | 0.3 | -0.155 | -0.157 | -0.124 | 0.275 | 0.341 | 1.54 | 0.709
C=CCNC(=O)[C@@H]1[C@H]2C(=O)O[C@H](c3ccccc3)[C@H](c3ccccc3)N2[C@H](c2ccccc2OCCO)[C@@]12C(=O)N(C(=O)OCCOC)c1ccc(C#CC3(O)CCCCCC3)cc12 | 1.23 | -2.27 | 0.694 | 0.66 | 0.212 | -0.0566 | -0.0035 | -0.0224 | 1.35 | 0.859
C=CC[C@@H](OC(=O)Nc1ccc(OC)cc1)c1ccc(O)c(F)c1 | 0.954 | -1.73 | -0.784 | -0.976 | -0.427 | -0.184 | 0.0141 | -0.0602 | 1.55 | -0.418
CC(C)NC(=O)[C@@]1(c2ccc([N+](=O)[O-])cc2)CC(=O)N(C2CCCCC2)[C@@H]1c1ccc(CO)cc1 | 1.46 | -0.778 | -0.016 | -0.0034 | -0.0027 | 0.0115 | -0.553 | 0.275 | 2.08 | 0.621
CC(=O)N1CC2(CC2)CC1c1ccccc1 (stereo not given) | 0.753 | 0.677 | 0.171 | 0.107 | 0.0916 | 1.19 | -0.227 | 2.15 | 0.791 | -0.217
NC(=O)NCC#Cc1ccc2c(c1)[C@]1(C(=O)N2)[C@H](C(=O)N2CCN(c3ncccn3)CC2)[C@H]2C(=O)O[C@H](c3ccccc3)[C@H](c3ccccc3)N2[C@@H]1c1ccc(O)cc1 | 1.23 | -0.437 | 0.728 | 0.313 | -0.156 | 0.108 | 0.296 | -0.524 | 0.498 | 0.677
CCOC(=O)C[C@H]1[C@H](OC(=O)c2cc3ccccc3oc2=O)[C@@H](NC(=O)c2ccccc2)c2cc(OCCCO)ccc2N1C(=O)c1ccccc1 | 0.119 | -0.148 | 0.535 | -0.0848 | -0.782 | -0.0718 | 0.0121 | -0.108 | 0.203 | 0.139
CC1=C2[C@@H](CCc3ccccc3)OB(O)C[C@@H]2[C@@H]2C(=O)N(C)C(=O)[C@@H]2C1 | 0.135 | -0.779 | 0.173 | 0.0309 | -0.338 | -0.0519 | 0.0469 | -0.137 | 0.284 | 0.769
Cc1ccc(S[C@]2(C(=O)O)CC(=O)N(C3CCCCC3)[C@@H]2c2ccc(CO)cc2I)cc1 | 1.35 | -0.298 | -0.326 | 1.79 | 0.63 | -0.113 | 0.351 | 1.06 | 1.4 | 0.763
C[N+](C)(C)CCCC[C@@H]1NC(=O)[C@@H]2C[C@H](C(=O)NCCCCCCN)[C@H](c3cccc(OCCO)c3)N2C1=O | 0.896 | -0.0759 | 0.676 | 2.6 | 1.48 | 0.095 | 1.45 | 0.662 | 2.55 | 1.9
O=C(C1N=C(c2ccc(OCCCO)cc2)N(c2ccccc2)O1)N1CCCCC1 (stereo not given) | 1.26 | 0.65 | 0.413 | 2 | 0.867 | 0.0454 | -0.229 | 0.411 | 1.25 | 1.85
[N-]=[N+]=Nc1ccccc1[C@H]1OC(c2ccc(OCCCO)cc2)=N[C@@]1(Cc1ccccc1)C(=O)NCCN1CCOCC1 | 0.632 | -1.85 | 0.331 | 2.07 | 0.469 | 0.248 | 0.171 | -0.61 | 0.998 | 1.8
CN(C)c1ccc(C(O)C2C=CC3C(=O)NC(=O)C3N2Nc2ccccn2)cc1 (stereo not given) | 1.34 | -0.125 | 0.883 | -0.365 | -0.733 | -0.13 | -0.154 | 0.213 | -0.269 | 0.162
CC1=C2[C@@H](CCc3ccccc3)OB(O)C[C@@H]2[C@@H]2C(=O)N(Cc3ccccc3)C(=O)[C@@H]2C1 | -0.125 | -0.873 | 0.809 | -0.122 | -0.605 | -0.0869 | -0.0709 | -0.314 | 0.59 | 0.659
CC(C)[Si]1(C(C)C)OCc2cc(C3CC3)nc(-c3ccc(Oc4ccccc4)cc3)c21 | -1.16 | -2.24 | -0.168 | -0.289 | 0.631 | -0.18 | -0.117 | -0.0208 | -0.414 | -0.336
C=C(/C(=C/C[C@H](OC(C)=O)c1ccc(CO)o1)c1cnc2ccccc2c1)C(C)C | 1.43 | -2.23 | 0.552 | 1.4 | -0.24 | -0.0643 | 0.149 | 0.33 | 1.07 | 2.15
COC(=O)[C@@]1(Cc2ccc(F)cc2)[C@H]2c3cc(C(=O)N(C)C)n(CCc4ccc(OC)c(Br)c4)c3C[C@H]2CN1C(=O)c1ccccc1 | 0.971 | -3.74 | -0.392 | 0.314 | 0.535 | 1.19 | 0.289 | 2.8 | 0.589 | 0.653
C#Cc1cc2ccccc2oc1=O | -0.455 | -3.88 | -2.19 | -1.07 | -0.451 | -0.187 | 0.541 | -0.396 | -0.402 | -1.65
Oc1ccc2cc[n+](Cc3cc4c(cc3Br)OCO4)cc2c1 | -1.22 | 1.65 | -0.929 | -0.489 | 0.446 | -0.1 | -0.0769 | -0.0546 | -0.346 | -0.791
